From PubChem
mHTT-CaM PPI inh – inhibitors of human mutant huntingtin-calmodulin interaction. actives 3.6% (n = 190,000). AlphaScreen His-mHTT/GST-CaM binding, luminescence. inhibition, % at 15 µM. AID 1671202;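 note: 0% = both proteins with DMSO and 100% = one protein alone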
Pf apPOL block – Pf-apPOL DNA polymerase inhibition; Recombinant Pf-apPOL, molecular beacon fluorescence, 1.5 h; AID 1794808; actives 0.25% (n = 210,000); inhibition, % at 10 µM
An asterisk follows results filed as active; . = no result shown; ! = repeats disagree. Hits are enriched below; roughly 3.5% of the tested compounds scored in any of these assays. Cut-off read from the data, not from the text of the source: active = inhibition above about 50%; inactive = the rest.

SMILES	mHTT-CaM PPI inh	Pf apPOL block
CCOc1ccc(C=C2SC(=S)N(CCCCCC(=O)O)C2=O)cc1OC	47.2	14.3
O=C1c2ccccc2C(=O)c2c1ccc(C(=O)N1CCN(c3ccccn3)CC1)c2NCCO	78.0*	-2.2
O=C1NN(c2ccc(Cl)c(Cl)c2)C(=O)/C1=C/c1ccc(-c2ccccc2C(=O)O)o1	51.0*	-1.3
CC(Oc1ccccc1)C(=O)N1CCC(c2cc(N)on2)CC1 (stereo not given)	-4.9	1.2
COc1cccc(C2=NN(C(=O)CN3CCCCC3)C(c3ccccc3C)C2)c1 (stereo not given)	60.6*	-4.7
Cc1ccc(NC(=O)N2CCC3(CC2)Nc2ccccc2-n2cccc23)cc1	12.0	-5.8
CC(C)CCNC(=O)C1(C)CCC(=O)N1CCCN1CCN(c2cccc(Cl)c2)CC1 (stereo not given)	22.0	1.4
COC(=O)CNC(=O)N1CCC2(CC1)Nc1cc(F)ccc1-n1cccc12	33.0	-4.7
CC(C)C(=O)NCC1(C)CC(NC(=O)C(C)C)CC(C)(C)C1 (stereo not given)	-1.5	-0.8
CCOc1cccc(CNc2ccc(F)c(Cl)c2)c1O	62.6*	1.1
O=[N+]([O-])c1cccc(/C=C/c2ccccn2)c1	-2.1	67.3*
COc1ccc(C(=O)N2CCc3cn(C)c4cccc(c34)C2)cc1	55.1*	-1.5
CC(=O)N1CCC2(CC1)N=C(c1ccc3c(c1)OCO3)CC(c1ccccc1O)N2 (stereo not given)	17.8	7.7
COc1ccc(NC(=O)C2CC(=O)NC(=Nc3ccc(C)c(C)c3)S2)cc1 (stereo not given)	2.3	-6.1
CC1C(=NO)C(C)C(c2ccc(N(C)C)cc2)NC1c1ccc(N(C)C)cc1 (stereo not given)	76.0*	-11.0
COc1ccc(-n2ncc3c2CC(c2ccc(C)cc2)CC3=O)cc1 (stereo not given)	-6.8	-1.4
Nc1ccc(CCc2nc3ccc(N)cc3[nH]2)cc1	4.0	-9.7
O=C(COc1ccccc1[N+](=O)[O-])Nc1ccc(N2CCCC2)cc1	33.8	53.9*
COc1ccccc1NC(=O)C1CCCN(c2cnn(C)c(=O)c2)C1 (stereo not given)	1.7	0.0
CCCCN(CC)S(=O)(=O)c1ccc(C(=O)Nc2nnc(C3CC3)o2)cc1	16.0	-18.0
CCOC(=O)c1cnc2nc(C)ccc2c1Nc1ccc(F)c(Cl)c1	68.0*	-9.7
O=C(O)c1ccc2c(c1)C1C=CCC1C(c1cccc([N+](=O)[O-])c1)N2 (stereo not given)	84.7*	-2.1
Nc1ccc(-c2nc3ccc(N)cc3[nH]2)cc1	22.1	-8.4
CCCc1cc(C2CCCN2C(=O)Nc2ccc(C(=O)OCC)cc2)no1 (stereo not given)	-3.1	-4.9
O=C1CCC(=O)N1c1ccc(S(=O)(=O)N2CCN(c3nccc(C(F)(F)F)n3)CC2)cc1	.	-8.1
SMILES	mHTT-CaM PPI inh	Pf apPOL block
O=C(c1ccccc1)N1CCC(CCNS(=O)(=O)c2ccc(F)cc2)CC1	25.9	-1.6
CCN(CC)CCNC(=O)COc1ccc(OC)cc1	-1.4	3.1
CCC(Br)C(=O)Nc1ccc(C(C)C)cc1 (stereo not given)	-11.0	-7.6
O=[N+]([O-])c1c(Cl)cc(O)c2c1C1C=CCC1C(c1ccccc1)N2 (stereo not given)	75.0*	2.6
Cc1ccccc1CNC(=O)C1(C)CCCN(S(=O)(=O)c2ccc(F)c(Cl)c2)C1 (stereo not given)	83.8*	-2.4
CCN(CC)c1ccc(/C=C2/C(=O)N(c3ccccc3)N=C2C)cc1	65.0*	-4.5
CCn1c(C2CCN(Cc3ccc(Cl)cc3)C2)nc2cccnc21 (stereo not given)	57.4*	-11.9
Cc1ccc(-c2csc(Nc3ccc(C(=O)O)cc3)n2)cc1C	18.4	-4.7
O=[N+]([O-])c1cc(-n2ncnc2-c2ccc(F)cc2)ccc1F	2.0	1.6
Cc1cc(NC(=O)c2ccccc2)cc(NC(=O)c2ccccc2)c1C	-2.3	51.8*
O=C1/C(=C/c2ccc([N+](=O)[O-])cc2)C=C(c2ccccc2)N1c1ccc(F)cc1	18.0	0.1
CC(=O)N1CCc2[nH]c3ccc(C(=O)N4CCN(C(C)C)CC4)cc3c2C1	13.9	-2.7
CCOCC(=O)N1CCC(O)(c2ccccc2)C(N2CCCC2)C1 (stereo not given)	7.6	2.8
O=C1OC(/C=C/c2ccc(Cl)cc2)=NC/1=C\c1ccc([N+](=O)[O-])cc1	-3.0	-2.7
Cc1ccc(N2CC(C(=O)NCCc3ccccc3)CC2=O)cc1 (stereo not given)	-9.2	-6.0
CC1=C(C(=O)Nc2ccc(C)cn2)C(c2ccc([N+](=O)[O-])cc2)C2=C(CCCC2=O)N1 (stereo not given)	8.0	-3.6
Cc1sc2ccn(Cc3ccc(F)cc3)c(=O)c2c1C(=O)N1CCOCC1	11.9	0.7
COc1cc(OC)c2c(-c3ccccc3)cc(=O)oc2c1C(CCN1CCOCC1)c1ccc(N(C)C)cc1 (stereo not given)	93.8*	-5.9
Cc1ccc(CNC(=O)CC2CCN(S(=O)(=O)c3cccs3)CC2)cc1	-2.5	3.7
Cc1ccc(C2=NN(C(=O)CN3CCC(C(N)=O)CC3)C(c3ccccc3)C2)c(C)c1 (stereo not given)	56.5*	-2.4
C=CCSc1nnc2c(n1)OC(c1ccc(C(=O)O)cc1)Nc1ccccc1-2 (stereo not given)	-5.0	0.8
O=C(Nc1nc2n(n1)C(c1ccccc1)C=C(c1ccccc1)N2)c1ccco1 (stereo not given)	67.0*	-6.6
O=C(NC1CCCCC1)C1CC(=O)N(Cc2ccc(F)cc2)C1 (stereo not given)	-3.4	-9.5
O=c1c2ccccc2nc(/C=C/c2cc(Br)ccc2O)n1CCCO	76.0*	16.0
CC(=O)N1CCc2sc(C(=O)N3CCN(c4cccc(Cl)c4)CC3)cc2C1	78.2*	6.5
SMILES	mHTT-CaM PPI inh	Pf apPOL block
O=C(Nc1nccs1)c1ccc2nc(-c3ccco3)c(-c3ccco3)nc2c1	93.1*	1.5
CS(=O)(=O)N1CCCC(C(=O)N2CC(=O)Nc3ccccc32)C1 (stereo not given)	-17.5	-5.4
O=C(CSc1cccc2cccnc12)c1ccc(F)cc1	5.0	-7.5
COc1ccccc1[C@H]1C(c2cccc(C)c2)=NN(c2ccccc2)[C@@H]1CO	85.7*	-1.2
Cn1c(NC(=O)c2ccc(F)cc2)nc2ccccc21	34.1	-6.9
CN(C)c1ccc(-c2ccc3oc(C4CCCN4C(=O)C4CC4)nc3c2)cc1 (stereo not given)	89.1*	-12.7
CC1(C)N=C(c2ccccc2)C(=O)N1CC(=O)Nc1ccccc1	-12.1	-4.4
COc1cc(C(C[N+](=O)[O-])c2c(-c3ccccc3)n(C)c3ccccc23)cc(OC)c1OC (stereo not given)	-1.0	-2.1
CC(C)c1ccc(NC(=S)NC2CC3CC2C2C=CCC32)cc1 (stereo not given)	.	-6.6
O=C(NCCSCc1ccco1)C1CCN(c2nc3cccnc3s2)CC1	1.4	-5.7
CCc1ccc(NC(=O)N2CCc3c(c(COc4ccccc4)nn3C)C2)cc1	17.0	-1.9
CN(C)/C=C1\C(=O)N(c2nc3ccccc3s2)N=C1c1ccccc1	-1.0	-9.4
CCCCc1nnc(NC(=O)c2ccc([N+](=O)[O-])cc2)s1	-0.6	-19.0
Cc1ccc(NC(=O)CCc2ccc3nc[nH]c3c2)cc1C	1.3	-5.6
CN1CCN(C(=O)CN(C)S(=O)(=O)c2ccc(Cl)cc2)CC1	-3.7	7.6
CC(=Cc1ccccc1)C=C1SC(=S)N(C(CCC(=O)O)C(=O)O)C1=O (stereo not given)	10.9	-141.6
N#Cc1c(N=Cc2ccccc2O)oc(-c2ccco2)c1-c1ccco1	48.0	11.5
